Records with an inconclusive call do not appear. Where a call stands in place of a potency, no number is given. Calls of active or inactive are those of the source. Calls come from the whole dose curve; as a rule, active = well fitted cell-killing curve with a large enough effect in the repeat runs; inconclusive = weak or mixed curves, or effect the other way; inactive = flat fitted curve, though single readings scatter.
Experiment: qHTS RealTime-Glo MT Cell Viability Assay in HepG2 cells - 0 hour (AID 1224889); note: nearly all actives have a fitted effect of over 50% in size
Settings: RealTime-Glo luminescence; series mostly up to 76.8 µM
Text: U.S. Tox21 Program National Center for Advancing Translational Sciences [NCATS] NIH Chemical Genomics Center [NCGC] U.S. Environmental Protection Agency [EPA] National Institutes of Environmental Health Sciences [NIEHS] National Toxicology Program [NTP] U.S. Food and Drug Administration [FDA] Tox21 Assay Overview: Measure of cell viability is critical in the cell-base assay. Analysis of cell viability is necessary for the characterization of cell responses to cytotoxic drugs and environmental stress. A RealTime-Glo MT Cell Viability Assay to monitor cell viability in real time of continues cell culture during 40 hours of compound treatment was used to screen Tox21 10K library compounds in HepG2 cells. The RealTime-Glo MT Cell Viability Assay is a nonlytic, homogeneous, bioluminescent method to measure cell viability in real time using a simple, plate-based method. The assay involves adding NanoLuc luciferase and a cell-permeant prosubstrate to cells in culture. Viable cells reduce the proprietary prosubstrate to generate a substrate for NanoLuc luciferase. This substrate diffuses from cells into the surrounding culture medium, where it is rapidly used by the NanoLuc Enzyme to produce a luminescent signal. The signal correlates with the number of viable cells, making the assay well suited for cytotoxicity studies.
Tox21 Assay Protocol Summary: The mixture of HepG2 cell suspension and reagents were dispensed at 600cells/6 ul/well in 1536-well tissue culture treated black solid bottom plates using a Multidrop dispenser. After the assay plates were incubated at a 37 C/5% CO2 incubator for 5 hours, 23 nL of compounds dissolved in DMSO, positive and negative controls was transferred to the assay plate by a pintool work station. The plates were incubated at 37 C for 40 hours. The luminescence intensity were measured at 0h, 8h, 16h, 24h, 32h and 40h time points using ViewLux plate reader during compound treatment.

SMILES	Potency
O=C1CCCc2c1cc1ccc3cccc4ccc2c1c34	inactive
OCc1c[nH]c2ccccc12	inactive
CO[Si](CCCNc1ccccc1)(OC)OC	inactive
O=C(Oc1cccc2cccnc12)c1ccccc1	inactive
CCCCCOc1ccccc1/C(=C\SC)n1ccnc1	inactive
O=C(NOCC1CC1)c1ccc(F)c(F)c1Nc1ccc(I)cc1Cl	inactive
CC[C@@]1(O)C(=O)OCc2c1cc1n(c2=O)Cc2c-1nc1ccccc1c2/C=N/OC(C)(C)C	inactive
CC(C)(C)CC(C)(C)c1ccc(O)c(Cc2ccc(Cl)cc2Cl)c1	inactive
[Cl][Au]([Cl])[Cl]	inactive
C=CC(=O)OCC(CO)(COC(=O)C=C)COC(=O)C=C	inactive
Clc1ccc2cc3ccccc3cc2c1	inactive
Oc1ccc(N=Nc2ccccc2)cc1	inactive
COc1ccc(-c2ccc3cc(C(=O)O)ccc3c2)cc1C12CC3CC(CC(C3)C1)C2	inactive
O=C(OCC(COC(=O)c1ccccc1)(COC(=O)c1ccccc1)COC(=O)c1ccccc1)c1ccccc1	inactive
CCCCCCCCS(=O)C(C)Cc1ccc2c(c1)OCO2 (stereo not given)	inactive
CC(C)CCCCCCCCCCCCCCC(=O)O	inactive
O=c1c(-c2ccccc2)c1-c1ccccc1	inactive
O=Cc1cc(O)ccc1Br	inactive
N#CSc1ccc(N)c([N+](=O)[O-])c1	inactive
O=c1[nH]sc2ccccc12	inactive

SMILES	Potency
CC1=C(C(=O)OC(C)C)C(c2cccc([N+](=O)[O-])c2)C(C(=O)OC2CN(C(c3ccccc3)c3ccccc3)C2)=C(N)N1 (stereo not given)	inactive
CCCCCCCCCCCCCCCC(=O)OC[C@H](O)[C@H]1OC(=O)C(O)=C1O	inactive
Oc1cccc2cc3cccc(O)c3c(O)c12	inactive
CN(C)c1ccc(SC#N)cc1	inactive
CCOC(=O)O[C@H](C)OC(=O)c1ccc2c(c1)cc(C(=O)NC1CCN(C(C)C)CC1)n2Cc1cc(-c2ccc(Cl)s2)on1	inactive
Cc1cc(C2CCCCC2)n(O)c(=O)c1	inactive
CN(C)[C@@H]1C(=O)C(C(N)=O)=C(O)[C@@]2(O)C(=O)C3=C(O)c4c(O)cccc4C[C@H]3C[C@@H]12	inactive
CCCCCCCCCCCCCCCS(=O)(=O)Oc1ccccc1	inactive
Nc1c2ccccc2nc2ccccc12	inactive
Oc1c(Cl)cc(Cl)c2cccnc12	inactive
O=C(OCC1CO1)C1CCCCC1C(=O)OCC1CO1 (stereo not given)	inactive
Cc1cc2c(cc1C(F)(F)F)N(C(=O)Nc1ccc(Oc3cccnc3C)nc1)CC2	inactive
O=C(NO)C1(NS(=O)(=O)c2ccc(Oc3ccc(F)cc3)cc2)CCOCC1	inactive
CCCCCCCC/C=C/CCCCCCCC1=NCCN1CCO	inactive
COc1cc(-c2ccc(N=C=O)c(OC)c2)ccc1N=C=O	inactive
C[C@H]1[C@H]2CC[C@H]3[C@@H]4CC=C5C[C@@H](N(C)C)CC[C@]5(C)[C@H]4CC[C@]23CN1C	inactive
CCCCN1C(=O)[C@@H]([C@H](O)C2CCCCC2)NC(=O)C12CCN(Cc1ccc(Oc3ccc(C(=O)O)cc3)cc1)CC2	inactive
C1CCCC1	inactive
CCN(Cc1cccnc1)C(=O)c1cccc(Cl)c1[C@]1(C)C(=O)N(Cc2ccc(OC)cc2OC)c2ccc(Cl)cc21	inactive
CC/C(=C(\c1ccc(O)cc1)c1ccc(OCCN(C)C)cc1)c1ccccc1	inactive
